Screens from PubChem.
IL-1B inflam inh: blocks inflammasome-driven IL-1 beta release. THP-1 LPS/ATP IL-1B secretion, AlphaLISA, 16 h; active compounds read low. activity change, % at 57.5 µM. 360,000 compounds, 4.7% hits; in the data active = activity change below about -50%; inconclusive = mostly about -30% to -49%; also: % is scaled to controls: 0 for no effect and ±100 for the full control effect
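THP-1 cells pretreated 1 hr with compounds (up to 57.5 uM final), then stimulated with LPS (250 ng/mL final) plus ATP (1.25 mM final); secreted IL-1B measured by AlphaLISA after 16 hr, decreased signal indicating inhibition.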
SW480 rerep: induces DNA re-replication in SW480 colon adenocarcinoma cells; SW480 DNA re-replication, Hoechst DNA content imaging, 48 h; Potency, µM (doses to about 46.1 µM), for inactives: at the highest dose re-replication activation, actives largely listed as activators; 340,000 compounds, 1.8% hits; also: potency is read from the fitted curve at half-maximal effect; % of control where 0% means no effect; nearly all actives have a fitted effect of over 55% in size
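DNA re-replication was detected as more nuclei of elevated Hoechst intensity after 48 hr exposure to compound (23 nL pinned per well of 250 cells).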
KB-3-1 cytotox: KB-3-1 parental cell cytotoxicity; KB-3-1 viability, CellTiter-Glo ATP luminescence, 72 h; Potency, µM (titrated, usually from 46.1 µM), hits mostly cytotoxic; 400,000 compounds, 1.4% hits; AID 1347075; also: potency is read from the fitted curve at half-maximal effect; % is scaled to controls: 0 for no effect and ±100 for the full control effect; nearly all actives have a fitted effect of over 60% in size
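Here the drug-naive KB-3-1 line serves as comparator for MDR sub-line selectivity; cells received compound titrations, 72 h at 37 °C, then CellTiter-Glo readout.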
MCF10A rerep: DNA re-replication induction in MCF 10a cells. MCF 10A DNA re-replication, Hoechst nuclear intensity, 48 h. Potency, µM (doses to about 46.1 µM), for the others: top-dose activity, positive = re-replication, actives largely listed as activators. 350,000 compounds, 2.9% hits. AID 624296; also: potency is read from the fitted curve at half-maximal effect; % of control where 0% means no effect; nearly all actives have a fitted effect of over 50% in size
KB-V1 MDR tox: kills drug-selected multidrug resistant KB-V1 cells; KB-V1 MDR cells viability, CellTiter-Glo, 72 h; Potency, µM (series often up to 46.1 µM), most hits filed as cytotoxic; 400,000 compounds, 3.4% hits; also: potency is read from the fitted curve at half-maximal effect; % is scaled to controls: 0 for no effect and ±100 for the full control effect; nearly all actives have a fitted effect of over 60% in size
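KB-V1, DMEM (no phenol red) + 10% FBS; cpd pin-transferred, titration series; 72 h, 37 degrees C; CellTiter-Glo, luminescence. Data normalized, curve-fit.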
Starred values were filed as active, the others as inactive; i = inactive; ? = inconclusive; nt = no result shown; [ ] = dose if it differs, or a comment. In the library only some 9.9% were active in any assay of this set; here they are far more common. Unless noted, calls follow the shape of the dose curve; as a rule, active = well fitted curve in the direction sought with a large enough effect; inconclusive = small, poorly fitted or top-dose-only effect, or another doubt; inactive = no such curve, though single readings can be large; an effect the other way counts as inactive or inconclusive.

SMILES	IL-1B inflam inh	SW480 rerep	KB-3-1 cytotox	MCF10A rerep	KB-V1 MDR tox
COc1ccc(-c2cc(=O)oc3cc(OC(C)C(=O)NCc4ccccn4)ccc23)cc1 (stereo not drawn)	-11.6	0.0%	i	24.3%	i
Cc1ccc(CSCC(=O)N(C)CC(=O)Nc2ccccc2Cl)cc1	0.8	-297.0%	i	0.8%	i
Cc1cc(C)cc(OCC(=O)N/N=C/c2ccc([N+](=O)[O-])o2)c1	-63.6*	?	i	?	?
S=C1NCN(Cc2cccnc2)CN1	-2.8	-8.8%	i	-4.5%	i
Cc1cc(C(=O)N[C@H](c2ccccc2)[C@@]2(C)C[C@@H]2[C@@H](C)C(=O)Nc2ccc3ccccc3c2)no1	-53.7*	?	?	16.9%	?
NC1=NC(=Nc2cccc(S(=O)(=O)N3CCOCC3)c2)c2ccccc21	-59.6*	4.5%	i	21.0%	i
Cc1ccc(C)c(-c2nnc(NC(=O)CCS(=O)(=O)c3ccc(F)cc3)o2)c1	2.3	-4.4%	i	?	i
COc1ccc(C=CC(=O)c2cc(O)ccc2O)cc1	?	?	i	?	i
COC(=O)c1cc2oc3ccccc3c2n1CC(=O)Nc1ccc(OC)c(OC)c1	nt	nt	i	nt	i
O=C(Nc1ccc(N2CCCC2)cc1)c1cc(Br)ccc1Cl	-23.8	?	20.6µM*	?	?
Cc1cc(/C=C2/NC(=O)NC2=O)c(C)n1-c1ccncc1	-16.7	-12.4%	i	0.0%	?
O=C(c1ccc(CN2CCOCC2)cc1)N1CCC(Cc2ccccc2)CC1	-19.1	0.7%	i	?	20.6µM*
Cc1c(/C=N\NC(=O)C2(C)CC2(Cl)Cl)cnn1C (stereo not drawn)	18.3	-4.5%	i	-3.7%	i
Cc1sc(-c2cc3c([nH]c2=O)CC(c2ccccc2)CC3=O)nc1-c1ccc(Cl)cc1 (stereo not drawn)	nt	nt	1.03µM*	nt	0.82µM*
COc1ccc(/C=C2\CCOC2=O)cc1	-9.5	-9.3%	i	-1.7%	i
Cc1nc(COC(=O)c2cc(O)c3ccccc3c2O)cs1	0.0	7.31µM*	i	?	i
Nc1cc(Cl)ccc1C(=O)OCC(=O)NCC1CCCO1 (stereo not drawn)	11.8	2.6%	?	3.5%	i
CC1CCCCN1S(=O)(=O)c1ccc(C(=O)Nc2nnc(C3CC3)o2)cc1 (stereo not drawn)	30.6	?	?	15.8%	?
COC(=O)c1c(C(C)=O)c(C)n(C)c1C	7.2	-6.5%	i	5.9%	i
O=C1NN(c2ccc(F)cc2)C(=O)/C1=C/c1cccs1	-51.4*	-0.3%	i	4.8%	i
COc1ccc(NS(=O)(=O)c2cc(N/C(=N\S(=O)(=O)c3ccccc3)c3ccc(F)cc3)ccc2Cl)cc1	-9.6	?	20.6µM*	13µM*	20.6µM*
CCOc1ccc(NS(=O)(=O)c2cc(NC(=O)c3ccc(C)cc3)ccc2Cl)cc1	-2.8	4.61µM*	?	2.06µM*	0.82µM*
CCc1ccc(N2C(=O)CS(=O)(=O)C23C(=O)N(Cc2ccccc2)c2ccccc23)cc1 (stereo not drawn)	nt	nt	i	nt	i
COc1cccc2c1C(=O)c1c(O)c3c(c(O)c1C2=O)C[C@](O)(C(=O)CO)C[C@@H]3O[C@H]1C[C@H](N)[C@@H](O)[C@H](C)O1	nt	-8.4%	nt	-4.1%	nt
Cc1ccc(S(=O)(=O)N(Cc2ccccc2)c2ccccc2C(=O)NCc2cccnc2)cc1	9.1	?	?	-4.0%	23.1µM*
SMILES	IL-1B inflam inh	SW480 rerep	KB-3-1 cytotox	MCF10A rerep	KB-V1 MDR tox
O=C(NCC1CCCO1)c1cc(-c2ccc(Cl)cc2Cl)on1 (stereo not drawn)	-20.8	-6.2%	i	4.6%	i
O=C(Cn1cc(S(=O)(=O)N2CCN(c3ccccc3F)CC2)c2ccccc2c1=O)NCCCN1CCCCCC1	-61.5*	20.6µM*	i	?	i
O=C(CSc1ccc([N+](=O)[O-])cc1)Nc1cccc(S(=O)(=O)N2CCOCC2)c1	-67.5*	-3.8%	i	4.6%	?
COc1ccc(-c2nnc(NC(=O)Nc3ccc4ccccc4c3)s2)cc1OC	nt	nt	i	nt	i
Fc1ccc(-n2ncc3c(Nc4cccc(Cl)c4)ncnc32)cc1	nt	nt	i	nt	i
CC(C)COc1ccc(C(=O)N(CC(=O)Nc2ccccc2C(F)(F)F)Cc2ccco2)cc1	-72.1*	2.6%	i	?	?
CC(=O)Nc1ccc2c(c1)Cc1cc(N3C(=O)C=CC3=O)ccc1-2	-12.0	13µM*	?	5.17µM*	i
CC(CCc1ccccc1)NC(=O)CCc1cn(C)c2ccccc12 (stereo not drawn)	-77.5*	-9.1%	i	6.1%	i
O=C(c1nn2c(C(F)(F)F)cc(-c3ccccc3)nc2c1Cl)N1CCN2CCCC2C1 (stereo not drawn)	-64.3*	-19.4%	i	0.3%	i
CCc1ccc(CN2CCC(n3nccc3NC(=O)c3ccc4c(c3)OCO4)CC2)cc1	-55.6*	-2.6%	i	?	?
CC(C)c1ccc(NC(=O)CSc2n[nH]c(=O)n2-c2ccc3c(c2)OCCO3)cc1	?	8.8%	i	6.8%	?
CCOC(=O)N1CCC(N(CCN(C)C)C(=S)Nc2ccc(Oc3ccccc3)cc2)CC1	-89.1*	8.2%	i	?	i
COc1ccc(CN2CCc3c([nH]c4ccccc34)C2)cc1Br	-19.4	?	i	?	i
O=C(/C=C/c1cccs1)Nc1cccc(NC(=O)/C=C/c2cccs2)n1	-4.2	-0.7%	23.1µM*	18.4µM*	23.1µM*
CCN(CC)CCOCCOC(=O)C(CC)(CC)c1ccccc1 (tested in a mixture with another compound)	nt	0.8%	nt	29.9µM*	nt
COc1ccccc1OCCSc1nc2ccccc2c(=O)[nH]1	-0.3	-0.1%	i	20.6µM*	i
O=C(CSC1=NS(=O)(=O)c2cc(Cl)ccc2N1)Nc1cccc(F)c1	5.4	11.6%	i	-0.8%	i
CC(C)c1ccc(NC(=O)Nc2cnccn2)cc1	13.5	?	4.11µM*	4.11µM*	?
CC12CCC(C(=O)OC3CCCCC3)(OC1=O)C2(C)C (stereo not drawn)	20.7	9.5%	i	-2.3%	i
CCN(CC)C(=O)c1ccc(C(=O)c2ccccc2)cc1	6.0	-7.4%	i	3.0%	i
Cc1oc2cc3oc(=O)cc(C)c3cc2c1C	-7.2	-1.1%	i	15.6%	i
Cc1ccc(CONC(=O)c2ccc(OC(F)F)cc2)cc1	-16.8	-12.3%	i	-1.0%	i
Cc1nn(-c2ccccc2)cc1/C=N/NC(N)=S	0.3	-2.6%[9.22 µM]	?	?	16.4µM*
Cc1noc(C)c1CSc1nnc2n(-c3ccccc3)c(=O)c3ccccc3n12	27.6	3.5%	i	-3.1%	i
